Experimental data published in PubChem BioAssay AID2642 (Johns Hopkins Ion Channel Center, 2010).
In all, about 310,000 compounds went through this assay and about 3,900 (1.3%) were called active.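 The calls were made as follows: active = compounds whose thallium flux B-score, printed positive for inhibition, exceeds three library SD while starting fluorescence stays within three; inactive = the rest.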 Many of the other results were omitted from the sample, so actives are more common in it than they were.

biological target: Potassium voltage-gated channel subfamily KQT member 1 (Homo sapiens) (UniProt P51787); assay: inhibitors of human KCNQ1 channel, primary screen, cell-based, thallium flux, high-throughput (AID 2642); settings: CHO-K1 KCNQ1, FluxOR thallium flux fluorescence, at 10 µM; hits give high values;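 also: channel opened by potassium depolarization with thallium stimulus after 20 min compound exposure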
Sequence (P51787 whole entry, looked up): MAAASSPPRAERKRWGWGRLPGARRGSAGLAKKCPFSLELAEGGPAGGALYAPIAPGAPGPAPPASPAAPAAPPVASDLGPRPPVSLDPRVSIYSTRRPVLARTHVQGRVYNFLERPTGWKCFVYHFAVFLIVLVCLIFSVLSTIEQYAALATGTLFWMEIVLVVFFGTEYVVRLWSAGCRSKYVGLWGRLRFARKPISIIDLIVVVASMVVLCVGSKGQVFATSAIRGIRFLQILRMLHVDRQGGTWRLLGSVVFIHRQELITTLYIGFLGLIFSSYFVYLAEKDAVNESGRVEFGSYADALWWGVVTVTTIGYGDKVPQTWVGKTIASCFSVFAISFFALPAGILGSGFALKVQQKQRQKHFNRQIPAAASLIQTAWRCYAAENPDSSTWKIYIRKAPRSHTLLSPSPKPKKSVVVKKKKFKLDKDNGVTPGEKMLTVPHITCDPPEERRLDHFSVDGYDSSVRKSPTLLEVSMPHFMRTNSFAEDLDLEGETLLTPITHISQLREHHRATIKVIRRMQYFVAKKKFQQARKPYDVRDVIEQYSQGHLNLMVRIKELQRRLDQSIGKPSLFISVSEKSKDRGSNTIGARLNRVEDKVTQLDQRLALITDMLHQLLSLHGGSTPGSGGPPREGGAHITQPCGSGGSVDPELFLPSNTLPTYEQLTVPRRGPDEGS

B-score, active:
COc1ccc(S(=O)(=O)NCCCCOc2ccc(Cl)cc2)cc1 9
COc1ccc(Nc2ncnc3sc(-c4ccccc4)cc23)c(OC)c1 7
Cc1nc(C(=O)Nc2ccc(Cl)cc2)sc1C1(C)CC(c2ccccc2)=NO1 (centres undefined) 6
COc1cccc(NC(C)=[N+](C)CCNS(=O)(=O)c2ccc(Cl)cc2)c1 6
Cc1oc2c(F)c(F)c(F)c(F)c2c1S(=O)(=O)Nc1cccc(C(F)(F)F)c1 12
COc1ccc(CCNCc2c(-c3ccccc3)n(C)c3ccccc23)cc1 7
COc1ccc(-c2csc3ncnc(N4CCN(S(=O)(=O)c5cccc(F)c5)CC4)c23)cc1 6
S=C(Nc1cccc(Cl)c1)Nc1ccc2c(c1)OCCO2 8
O=C1c2ccccc2C(=O)c2c1cccc2N1CCN(Cc2ccccc2)CC1 6
Cc1ccc(C(=O)c2c(NC(=O)c3ccccc3)sc(C)c2C)cc1 6
CN(C)Cc1ccccc1C1(O)c2ccccc2CSc2ccccc21 (centres undefined) 7
N#Cc1c(/N=C/N2CCCC2)oc(-c2ccccc2)c1-c1ccccc1 7
CCN1/C(=C\c2ccc3ccccc3[n+]2CC)Sc2cc(C)ccc21 15
COc1cccc(CNCCc2c[nH]c3ccccc23)c1OCc1ccccc1F 8
Fc1ccc(N2N=C(c3cccs3)CC2c2ccco2)c(F)c1 (centres undefined) 6
CC(=O)N(C1=C(Cl)C(=O)c2ccccc2C1=O)c1ccc(C(=O)O)cc1 17
Cc1nc(N2CCN(c3ccccn3)CC2)c2c(C)c(C(=O)Nc3ccc(F)c(Cl)c3)sc2n1 13
CCCN1Cc2cccc(C(=O)NCc3ccccc3)c2C1=O 8
O=C(NNC(=S)NC(=O)c1cn(-c2ccccc2)nc1-c1ccccc1)c1ccncc1 6

B-score, inactive:
Cc1ccc(NC(=S)Nc2ccc(F)cc2)cc1
COc1ccc(CC(=O)OC(C)C(=O)Nc2ccc(S(N)(=O)=O)cc2)cc1 (centres undefined)
Cc1cccc(N2CCN(C(c3ccc(N(C)C)cc3)c3nnnn3C(C)(C)C)CC2)c1C (centres undefined)
COc1ccccc1NC(=O)C1CCN(C(=O)c2ccc(C(C)(C)C)cc2)CC1
Cc1csc(NC(=S)Nc2cccc(Cl)c2)n1
Cc1cccc(NC(=O)c2ccc3c(=O)n(CC4CCCO4)c(=S)[nH]c3c2)c1 (centres undefined)
Cc1ccc2c(c1)N(CCCC(=O)NCc1cccnc1)C(=O)CO2
CCCCSc1nc2ccccc2[nH]1
CCOC(=O)CN(C(=O)COc1nc(C)cc(C)c1C#N)c1ccc(Cl)cc1
COCCN1C(=O)C(=O)/C(=C(/O)c2ccc(S(=O)(=O)N3CCOCC3)cc2)C1c1ccc(O)c(OC)c1 (centres undefined)
CCOc1ccc(N/C(N)=N/c2nc(C)c(C)c(=O)[nH]2)cc1
CCOC(=O)c1cc(C)sc1NC(=O)C1CCC1
CC(C(=O)Nc1ccc(O)c(C(=O)O)c1)N1C(=O)/C(=C/c2cccs2)SC1=S (centres undefined)
CCCCSCCCNC(=O)C1CCC(CNS(=O)(=O)c2ccc(NC(C)=O)cc2)CC1 (centres undefined)
CN(C)C(=O)c1ccc(NC(=O)c2ccccc2-c2ccccc2)cc1
CCc1ccc(OCC(=O)NCC(c2ccc(Cl)cc2)N2CCCCC2)cc1 (centres undefined)
O=C(NCCCN1CCOCC1)c1ccc2c(c1)N(Cc1cccc(F)c1)C(=O)c1ccccc1S2
CCOC(=O)COn1c(=O)c(-c2ccc(OCC)cc2)[n+]([O-])c2ccccc21
Cc1cc(/C=C2/SC(=O)N(CC(=O)N3CCCC3)C2=O)ccc1N1CCOCC1
CCn1ccnc1CN(C)C(=O)c1cc(COc2ccc(-n3cncn3)cc2)on1
O=C(COc1ccc(S(=O)(=O)N2CCOCC2)cc1Cl)N1CCOCC1
CC1c2nc3ccccc3n2C(CC(=O)NCCCN2CCOCC2)C(=O)N1Cc1ccccc1 (centres undefined)
CC(NC(=O)COC(=O)c1ccc2c(c1)OCO2)c1ccccc1 (centres undefined)
O=C1NC(=Nc2ccc(Cl)cc2)SC1Cc1cccc(Cl)c1Cl (centres undefined)
COc1cccc(NC(=O)CN(C)C(=O)CSCc2nc3scc(-c4cccs4)c3c(=O)[nH]2)c1
COc1cc(OC)c(OC)cc1/C=N/Nc1ncnc2c1[nH]c1ccc(C)cc12
CS(=O)(=O)c1ccc(Cl)c(NC(=O)COC(=O)c2cccc(S(=O)(=O)N3CCCC3)c2)c1
CCCCCCOc1ccc(OC(=O)c2cccnc2)cc1
CCCc1nc(NCc2ccc3c(c2)OCO3)c2nnn(Cc3ccccc3Cl)c2n1
COc1cc(CN2CCNC(=O)C2CC(=O)NCCc2ncccc2C)cc(OC)c1 (centres undefined)
O=C(O)c1ccccc1-c1ccccc1C(=O)Nc1ccccc1Br
COc1ccc(N2CCN(C(=O)c3cn(C)c4ccc(S(=O)(=O)N5CCOCC5)cc4c3=O)CC2)cc1
N#Cc1c(Cl)nc(-c2cccnc2)nc1-c1ccccc1
O=C(NNC(=O)c1csc(-c2cccnc2)n1)Nc1ccc(Cl)cc1
COc1ccc(C(CNC(=O)c2ccc(S(=O)(=O)Nc3ccccc3C)cc2)N2CCOCC2)cc1 (centres undefined)
O=C(Nc1ccc(N2CCOCC2)nc1)c1c(F)cccc1F
Cn1c(=O)c2c(nc(N3CCOCC3)n2CCNC2=NCCC2)n(C)c1=O
CCOC(=O)c1sc(=S)n2c1[nH]c(=O)c1ccc(C(=O)OC)cc12
Cc1cccc(N2CCN(C(=O)c3cccc(N4C(=O)C5C6C=CC(C6)C5C4=O)c3)CC2)c1C (centres undefined)
Cc1ccccc1NC(=O)CNc1ccccc1N1CCCCC1
CCN1CCN(C(=O)CN(C)S(=O)(=O)c2ccc3ccccc3c2)CC1
CCOC(=O)C1CCN(Cc2coc3ccc(Cl)cc3c2=O)CC1
O=C(NCC(c1ccco1)N1CCc2ccccc21)c1cccc(F)c1 (centres undefined)
O=C(CS(=O)(=O)c1cn(Cc2ccc(Cl)cc2)c2ccccc12)N1CCOCC1
COc1ccc(-c2nc3ccccc3c(=O)n2CCc2ccc(O)cc2)cc1
CCN(CC(=O)Nc1c(F)cccc1F)C(=O)c1ccc(Sc2nncn2C)c([N+](=O)[O-])c1
COc1ccc(OCCNS(=O)(=O)Cc2ccccc2)cc1
CCOC(=O)C1CCCN(C(=O)CN(c2ccc(OC)cc2)S(=O)(=O)c2c(C)noc2C)C1 (centres undefined)
O=C(CN1C(=O)NC2(CCCC2)C1=O)OCCOc1ccc(F)cc1
CSCCC(NC(=O)COc1ccccc1)C(=O)OCCOc1ccc(Br)cc1 (centres undefined)
CCOC(=O)CCc1c(C)c(C#N)c2[nH]c3ccccc3n2c1=O
COc1ccc(NC(=O)NNC(=O)COc2cc(C)c(Cl)c(C)c2)c(OC)c1
COc1ccc(-c2cc(C(F)(F)F)nc(NCc3cccnc3)n2)cc1
CCOC(=O)CC1C(=O)NCCN1c1nc2c(C)cccn2c(=O)c1/C=C1\SC(=S)N(C(C)CC)C1=O (centres undefined)
CC(=O)Nc1ccc(NC(=O)c2ccc3c(c2)C(=O)N(c2ccccc2C)C3=O)cc1
CC(=O)N1c2ccc(S(=O)(=O)N3CCCC(C(=O)Nc4cccc(Cl)c4)C3)cc2CC1C (centres undefined)
O=C(N/N=C/c1cc([N+](=O)[O-])ccc1O)/C(=C\c1cccs1)NC(=O)c1ccccc1
O=C(N/N=C/c1c[nH]c2ccccc12)c1ccccc1O
CN(C)c1ccc(/C=N\S(=O)(=O)c2ccccc2)cc1
Nc1cc(OC(=O)c2ccccc2Br)nn1S(=O)(=O)c1ccccc1
Cc1nc(N2CCC(C)CC2)c2c(C)c(C(=O)Nc3cc(F)ccc3C)sc2n1
Cc1ccc(C)c(N2CCN(C(=O)CCCn3c(=O)c4cccn4c4cccnc43)CC2)c1
CCCCc1ccc(NC(=O)NCc2cccnc2)cc1
Cc1ccc(C)c(-n2cc(CN3CCN(C(=O)c4ncn[nH]4)CC3)c(-c3ccccc3)n2)c1
Cc1cccc(NC(=S)Nc2ccc3cn[nH]c3c2)c1
C=CCn1c(SCc2ccc(C(=O)NCCO)cc2)nc2ccccc2c1=O
Cc1ccc(NC(=S)NC(NC(=O)Cc2cccc3ccccc23)C(Cl)(Cl)Cl)cc1 (centres undefined)
CCc1nnc(NC(=O)CCCSc2nc3ccccc3[nH]2)s1
O=C(O)CCC(=O)NCc1ccc2[nH]c3c(c2c1)CCCC3
CCOC(=O)c1cnc2c(c(C)nn2CC)c1Cl
Cc1ccccc1NC(=O)Nc1ccccc1N1CCCCC1
CC(=O)N/C(=C/c1ccc(Cl)cc1)C(=O)NCCc1c[nH]c2ccccc12
O=C(CSc1ncn[nH]1)N/N=C/c1ccc(F)cc1
CC(=O)NCC(=O)NC1CCCc2c1cnn2-c1ccccc1F (centres undefined)
Fc1ccc(/C=N/n2c(COc3ccccc3)n[nH]c2=S)cc1
COc1ccc(NC(=O)c2cnc(NS(=O)(=O)c3ccccc3)nc2)cc1
Cc1noc(C)c1CSCC(=O)N(CCC(C)C)c1c(N)n(Cc2ccccc2)c(=O)[nH]c1=O
Cc1ccc(-n2ncc(C(=O)NC3CC3)c2C2CCN(C(=O)OC(C)(C)C)CC2)c(C)c1
C=CCc1c(C)nc2cc(-c3ccccc3)[nH]n2c1=O
COCCn1cnc2c1c(=O)n(Cc1ccc(Br)cc1)c(=O)n2Cc1ccccc1
c1ccc2c(C[n+]3csc4ccccc43)cccc2c1
Cc1ccc(S(=O)(=O)N2CCC3(CC2)OCCO3)c(C)c1
CNc1nc2c(C)cccn2c(=O)c1C=Nc1ccc(OC)cc1
CC(C)CNc1ncnc2c1cnn2Cc1ccc(Cl)cc1
Cc1cc(C(C)(C)C)oc1C(=O)N(CC(=O)NC1CCCC1)Cc1ccc(Cl)cc1
